Molecules are shown by their SMILES. This is part of a sample that, as a whole, favours compounds with a hit. Of some 83,000 tested, about 20% had one in any assay.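 Treatment: one concentration, 48 hours, 96-well format. Scoring: percent growth, with anything below 10 considered active.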 A number with no mark means an inactive call. The source made the active and inactive calls.

What all share (experiment): NCI-60 one-dose screen, 48 h (100 = growth as untreated, 0 = no growth, -100 = all killed)
Conditions in all cases: 10 µM unless noted

In experiment [1] the test system is SK-MEL-2 melanoma.
Experiment [2] concerns EKVX NSCLC.
Experiment [3] has as its system SN12C renal.
Experiment [4] concerns UO-31 renal.
The test system of experiment [5] is TK-10 renal.
In experiment [6] the test system is ACHN renal.
For experiment [7], the system named is CAKI-1 renal.
The subject of experiment [8] is A498 renal.
Experiment [9] relates to CCRF-CEM leukemia.
Experiment [10] has as its system MOLT-4 leukemia.
In experiment [11] the test system is RPMI-8226 leukemia.
The subject of experiment [12] is OVCAR-8 ovarian.
Experiment [13] concerns OVCAR-5 ovarian.
Experiment [14] deals with OVCAR-4 ovarian.
In experiment [15] the test system is SK-OV-3 ovarian.
In experiment [16] the test system is IGROV1 ovarian.
In experiment [17] the test system is OVCAR-3 ovarian.
Experiment [18] relates to HS 578T breast.
The subject of experiment [19] is NCI/ADR-RES ovarian.

`Cc1cccc(NC(=O)CSc2nc3ccccc3[nH]2)c1`: the growth was 109% in [1]; 93.4% in experiment [2]; 98.8% in experiment [3]; 75% in [4]; 106% in [5]; 97.5% in experiment [6]. Also, the growth in [7] is 82.6%; in [8] it was 53.4%; in experiment [9], 102%; in experiment [10], 102%; in experiment [11] it was 99.8%; in [12], 103%. For the same molecule, the growth in [13] is 106%; in [14], 93.2%; in experiment [15] it was 95.9%; in experiment [16], 97.6%; in experiment [17], 107%; in experiment [18], 90.7%. In addition, the growth in experiment [19] is 98.4%.
In the case of `CCN(CC)CCCC(C)Nc1c2ccc(Cl)cc2nc2ccc(O)cc12` (stereo unspecified), the growth is 52.6% in [1]; 48.6% in experiment [2]; 30.8% in experiment [3]; 34.4% in experiment [4]; 55% in [5]; 24.2% in [6]. The growth in experiment [7] was 70.9%; in experiment [8], 90.7%; in experiment [9] it was 48.3%; in [10] it was 7.11% (active); in experiment [11] it was 21.8%; in [12], 30.1%. For the same molecule, the growth is 74.3% in experiment [13]; 24.6% in experiment [14]; 58.1% in experiment [15]; 53.8% in [16]; 54.8% in [17]; 58% in experiment [18]. Also, the growth in experiment [19] was 77.3%.
With `S=C(c1ccc2c(c1)OCO2)N1CCN(c2ccccc2Cl)CC1`, the growth in experiment [1] is 97.3%; in [2] it was 124%; in experiment [3], 110%; in experiment [4] it was 79.4%; in [5] it was 105%; in experiment [6] it was 99%. Moreover, the growth in experiment [7] is 83.8%; in [8], 97%; in [9], 96.1%; in experiment [10] it was 95.8%; in experiment [11], 85.9%; in [12], 102%. Further, the growth in [13] was 97.6%; in experiment [14] it was 98.7%; in experiment [15], 102%; in [16] it was 101%; in [17], 112%; in experiment [18] it was 107%. Besides, the growth in experiment [19] is 99.7%.
Consider `CC(C)C(NC(=O)C1(NC(=O)OCc2ccccc2)CCCC1)C(=O)O` (stereo unspecified), for which the growth in experiment [1] is 107%; in experiment [2] it was 110%; in [3] it was 102%; in experiment [4], 81%; in [5], 108%; in [6], 96.8%. The growth in experiment [7] is 102%; in experiment [8] it was 102%; in experiment [9], 104%; in experiment [10], 96%; in experiment [11], 111%; in experiment [12], 110%. The growth in experiment [13] was 94.8%; in experiment [14], 124%; in experiment [15], 96.2%; in experiment [16], 107%; in experiment [17], 120%; in experiment [19], 104%.
As for `CCCCCCN(CCCCCC)c1ccc(/C=C2/SC(=O)N(c3nc(N4CCCC4)nc(N4CCCC4)n3)C2=O)c(C)c1`, the growth in [1] is 53.9%; in experiment [2], 87.2%; in [3] it was 59.9%; in [4], 52.9%; in [5], 85.8%; in experiment [6], 68.5%. Also, the growth in experiment [7] is 82.5%; in [8], 60.9%; in [9], 54.1%; in experiment [10], 38.1%; in experiment [11], 42%; in experiment [12], 66.1%. The growth in experiment [13] was 104%; in [14], 51.9%; in experiment [15], 91.3%; in [16], 77.3%; in [17] it was 63.2%; in [18], 78.4%. For the same molecule, the growth in [19] was 71.3%.
As to `CC(=O)O[C@]1(C(C)=O)CCC2C3C[C@H](C)C4=CC(=O)CC[C@]4(C)C3CC[C@@]21C` (stereo partly specified), the growth was 98.1% in experiment [1]; 72.6% in [2]; 63.1% in [3]; 65.6% in experiment [4]; 106% in experiment [5]; 96.6% in [6]. Also, the growth is 73.8% in experiment [7]; 103% in experiment [8]; 81.8% in experiment [9]; 81.7% in experiment [10]; 58.9% in [11]; 91.7% in experiment [12]. In addition, the growth is 90.6% in experiment [13]; 93% in experiment [14]; 81.9% in experiment [15]; 81.6% in [16]; 115% in experiment [17]; 130% in [18]. Further, the growth in experiment [19] is 79.6%.
With `C=CCNc1nc(NN2C(=O)c3cccc4cccc(c34)C2=O)nc(-n2cnc3ccccc32)n1`, the growth is 98.9% in [1]; 62.8% in [2]; 60.4% in experiment [3]; 14.3% in experiment [4]; 102% in experiment [5]; 64.8% in experiment [6]. The growth is 51.5% in experiment [7]; 32.4% in experiment [8]; 83.8% in experiment [9]; 56% in experiment [10]; 65.7% in experiment [11]; 81.5% in experiment [12]. The growth in experiment [13] was 77.2%; in experiment [14], 52.5%; in [15], 40.9%; in experiment [16], 46.7%; in experiment [17] it was 84.5%; in experiment [18], 35.9%. For the same molecule, the growth in [19] is 72%.
Take `CCN(CC)c1ccc2nc3c4ccccc4c(=NC(=O)c4ccccc4-c4c5ccc(N(CC)CC)cc5[o+]c5cc(N(CC)CC)ccc45)cc-3oc2c1`: the growth in experiment [1] is 41.7%; in [2], 54.6%; in experiment [3] it was 64%; in [4] it was 32.6%; in experiment [5], 74.6%; in experiment [6], 73.6%. Also, the growth is 55.2% in experiment [7]; 86.9% in experiment [8]; 24.4% in experiment [9]; -23.9% (active) in [10]; 1.89% (active) in [11]; 43.8% in [12]. The growth in [13] is 73%; in experiment [14], -47.4% (active); in experiment [15], 78.9%; in experiment [16], -66.6% (active); in experiment [17] it was -50.1% (active); in [18] it was 63.3%. In addition, the growth in experiment [19] was 51.5%.

The record behind these values is PubChem BioAssay (NCI).
